About 83,000 compounds went through this panel and 20% of them were active in at least one assay; those are over-represented in the sample as a whole.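 Testing used 96-well plates and a 48-hour single-concentration exposure. Example: -40 means 40% of the starting cells died.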 A number with no mark means an inactive call. Activity calls are given as the source filed them. Rule for the calls: active = growth percent below 10; inactive = the rest.

Drawing on PubChem BioAssay (NCI), this text covers growth for 39 compounds.

The test system of one assay is SNB-19 CNS. Description: NCI-60 one-dose screen, 48 h (100 = growth as untreated, 0 = no growth, -100 = all killed). The conditions noted are these: 10 µM unless noted.
In the case of `C[C@]12CCc3nc(Nc4ccc(O)cc4)sc3C1=CC[C@@H]1[C@@H]2CC[C@]2(C)/C(=N/NC(N)=S)CC[C@@H]12`, the growth is -13.1% (active).

Turning to `Cc1cc(N=Nc2ccc(-c3ccc(N=Nc4ccc(O)c(C(=O)O)c4)cc3)cc2)c(N)c(N=Nc2ccc(C(=O)O)cc2)c1N`, the growth is 95.5%.

Turning to `Cc1cc(C)c2c(n1)sc1c(Nc3ccc(OCc4ccccc4)cc3)ncnc12`, the growth was 101%.

As for `COc1ccc2[nH]c(C(=O)OCc3ccc4cccc(O)c4n3)cc2c1`, the growth is 50.8%.

With `Cc1ccc2oc(=O)cc(-c3nc4ccc([N+](=O)[O-])cc4[nH]3)c2c1`, the growth is 61.4%.

In the case of `Cc1nc2ccc(Nc3nc(Cl)nc(N4CCOCC4)n3)cc2n1Cc1ccccc1`, the growth is 94.6%.

Consider `CC(=O)c1c(O)c(C)c(O)c2c1OC1=CC(=O)/C(=C(/C)N)C(=O)C12C` (centres undefined), for which the growth is 103%.

Take `O=C(CI)NCCNc1cccc2c(S(=O)(=O)O)cccc12`: the growth was 89.7%.

Turning to `O=c1[nH]cnc2nc[nH]c12`, the growth was 107%.

As for `COS(=O)(=O)CCN(CCOS(C)(=O)=O)S(C)(=O)=O`, the growth was 107%.

Take `COc1cc(C2CC(c3cccc(Nc4ccnc5cc(Cl)ccc45)c3)=NN2c2ccccc2)cc(OC)c1OC` (centres undefined): the growth is 90.9%.

As for `O=C1/C(=C\c2cccn2Cc2ccc(F)cc2)c2ccccc2N1c1c(Cl)cccc1Cl`, the growth was 81.3%.

For the compound `CC(C)(C)c1ccc(Cn2c(-c3nonc3N)nc3ccccc32)cc1`, the growth is 77.4%.

As for `CSC(=S)N/N=C(\C)c1ccccn1`, the growth was 24.6%.

As to `CCC(C)C1NC(=O)c2nc(oc2-c2ccccc2)-c2csc(n2)-c2csc(n2)-c2nc(oc2C)-c2coc(n2)CNC(=O)C(C(C)CC)NC1=O` (centres undefined), the growth was -61.3% (active).

As for `CCOC(=O)C1=C(C)NC(SCc2nnc(-c3ccc(Cl)cc3)o2)=NC1c1ccc(Br)cc1` (centres undefined), the growth was 72%.

For the compound `CC(CN1CCN(C)CC1)CN1c2ccccc2Sc2ccc(C(F)(F)F)cc21` (centres undefined), the growth was 63.1%.

For `Cc1[nH]nc2ccc3nc(-c4ccc5[nH]ncc5c4)c4c(c3c12)CCCC4`, the growth was 35.8%.

For `COc1cc(C2CC(c3ccc(Nc4ccnc5cc(Cl)ccc45)cc3)=NN2c2ccccc2)cc(OC)c1OC` (centres undefined), the growth is 79.7%.

Consider `Cc1nc2c(-c3cnc(N)nc3)nc(N3CCOCC3)nc2n1C(C)C`, for which the growth is 10.6%.

As to `[Ag].[Ag].[NH-]S(=O)(=O)c1ccc(N=Nc2cc(N=Nc3ccc(S([NH-])(=O)=O)cc3)c3c(NC(=O)C(Cl)Cl)cccc3c2OC(=O)C(Cl)Cl)cc1.[c-]1nccs1.[c-]1nccs1`, the growth was 80.7%.

In the case of `Nc1ccc(N(O)/C=C2\C=CC=CC2=O)cc1N`, the growth is 102%.

As to `Cc1nc2ccc(Nc3nc(N4CCOCC4)nc(N4CCN(C)CC4)n3)cc2n1Cc1ccccc1`, the growth is 112%.

With `CC(C)CC(NC(=O)C(CCCN=C(N)N)NC(=O)OCc1ccccc1)C(=O)NC(CNC(=O)/C=C/c1ccccc1)C(C)C` (centres undefined), the growth is 99.9%.

`CCOC(=O)c1ccc(NCCC(=O)O)cc1`: the growth is 105%.

With `Cc1ccc(-c2cnc3sc4ccc(Cl)cc4n23)cc1`, the growth is 96.4%.

For `COc1cc(C)c2c(=O)c3c(oc2c1)C(=O)c1c(O)c(OC)cc(O)c1C3=O`, the growth is 20.2%.

Consider `O=C(OCc1ccc2c(Br)cc(Br)c(O)c2n1)c1cc2ccccc2[nH]1`, for which the growth is 45.6%.

For `CN1CCN(Cc2ccc(NC(=O)c3cncc(C#Cc4cnc5cccnn45)c3)cc2C(F)(F)F)CC1`, the growth was 9.4% (active).

For `CCOC(=O)c1ccccc1SC(C[N+](=O)[O-])c1ccccc1` (centres undefined), the growth was 95.2%.

Another assay deals with U251 CNS. The description is as above. The conditions noted are these: 10 µM unless noted.
`O=C(Nc1ccc(Oc2ccc(Nc3nc4ccccc4s3)cc2)cc1)Nc1ccc(Cl)c(C(F)(F)F)c1`: the growth is 2.67% (active).

In the case of `C[C@]12CCc3nc(Nc4ccc(O)cc4)sc3C1=CC[C@@H]1[C@@H]2CC[C@]2(C)/C(=N/NC(N)=S)CC[C@@H]12`, the growth was -70.3% (active).

As for `Cc1cc(N=Nc2ccc(-c3ccc(N=Nc4ccc(O)c(C(=O)O)c4)cc3)cc2)c(N)c(N=Nc2ccc(C(=O)O)cc2)c1N`, the growth was 88.4%.

Consider `c1ccc2c(c1)cnc1ccccc12`, for which the growth was 109%.

For `Cc1cc(C)c2c(n1)sc1c(Nc3ccc(OCc4ccccc4)cc3)ncnc12`, the growth is 98.4%.

In the case of `COc1ccc2[nH]c(C(=O)OCc3ccc4cccc(O)c4n3)cc2c1`, the growth was 22.1%.

As to `Cc1ccc2oc(=O)cc(-c3nc4ccc([N+](=O)[O-])cc4[nH]3)c2c1`, the growth is 41.9%.

As for `Cc1nc2ccc(Nc3nc(Cl)nc(N4CCOCC4)n3)cc2n1Cc1ccccc1`, the growth was 90.5%.

Take `CC(=O)c1c(O)c(C)c(O)c2c1OC1=CC(=O)/C(=C(/C)N)C(=O)C12C` (centres undefined): the growth is 94.7%.

Turning to `O=C(CI)NCCNc1cccc2c(S(=O)(=O)O)cccc12`, the growth was 105%.

For the compound `O=c1[nH]cnc2nc[nH]c12`, the growth was 103%.

For the compound `CCN(CC)C(Cl)=Nc1ccc(Cl)cc1`, the growth was 94%.

Turning to `c1ccc2c(Cc3csc4ccccc34)csc2c1`, the growth was 81.9%.

Take `COS(=O)(=O)CCN(CCOS(C)(=O)=O)S(C)(=O)=O`: the growth is 96.8%.

As for `COc1cc(C2CC(c3cccc(Nc4ccnc5cc(Cl)ccc45)c3)=NN2c2ccccc2)cc(OC)c1OC` (centres undefined), the growth is 78.8%.

In the case of `O=C1/C(=C\c2cccn2Cc2ccc(F)cc2)c2ccccc2N1c1c(Cl)cccc1Cl`, the growth is 75.7%.

For the compound `CC(C)(C)c1ccc(Cn2c(-c3nonc3N)nc3ccccc32)cc1`, the growth was 64.5%.

On to `CSC(=S)N/N=C(\C)c1ccccn1`, for which the growth was 13.9%.

For `CCC(C)C1NC(=O)c2nc(oc2-c2ccccc2)-c2csc(n2)-c2csc(n2)-c2nc(oc2C)-c2coc(n2)CNC(=O)C(C(C)CC)NC1=O` (centres undefined), the growth is -83.4% (active).

In the case of `CCOC(=O)C1=C(C)NC(SCc2nnc(-c3ccc(Cl)cc3)o2)=NC1c1ccc(Br)cc1` (centres undefined), the growth was 65.7%.

Regarding `CC(CN1CCN(C)CC1)CN1c2ccccc2Sc2ccc(C(F)(F)F)cc21` (centres undefined), the growth is 1% (active).

Regarding `Cc1[nH]nc2ccc3nc(-c4ccc5[nH]ncc5c4)c4c(c3c12)CCCC4`, the growth is 26.4%.

`CCCOC(=O)C1c2cc3c(cc2CC(C)C1C(=O)OCCC)OCO3` (centres undefined): the growth is 95.2%.

As for `COc1cc(C2CC(c3ccc(Nc4ccnc5cc(Cl)ccc45)cc3)=NN2c2ccccc2)cc(OC)c1OC` (centres undefined), the growth is 60.5%.

As to `CC(=O)c1c(C)nc(-c2cc(C)cc(Cl)c2)nc1-c1cccc(Oc2ccccc2)c1`, the growth was 76.1%.

For the compound `CC(C)NC(=O)OCC#CCOC(=O)NC(C)C`, the growth was 99.5%.

`Cc1nc2c(-c3cnc(N)nc3)nc(N3CCOCC3)nc2n1C(C)C`: the growth was 4.62% (active).

On to `[Ag].[Ag].[NH-]S(=O)(=O)c1ccc(N=Nc2cc(N=Nc3ccc(S([NH-])(=O)=O)cc3)c3c(NC(=O)C(Cl)Cl)cccc3c2OC(=O)C(Cl)Cl)cc1.[c-]1nccs1.[c-]1nccs1`, for which the growth is 75.2%.

Turning to `Nc1ccc(N(O)/C=C2\C=CC=CC2=O)cc1N`, the growth is 94.1%.

Turning to `Cc1nc2ccc(Nc3nc(N4CCOCC4)nc(N4CCN(C)CC4)n3)cc2n1Cc1ccccc1`, the growth was 73.5%.

As for `CC(C)CC(NC(=O)C(CCCN=C(N)N)NC(=O)OCc1ccccc1)C(=O)NC(CNC(=O)/C=C/c1ccccc1)C(C)C` (centres undefined), the growth was 106%.

For `CCOC(=O)c1ccc(NCCC(=O)O)cc1`, the growth was 109%.

As for `Cc1ccc(-c2cnc3sc4ccc(Cl)cc4n23)cc1`, the growth was 105%.

With `COc1cc(C)c2c(=O)c3c(oc2c1)C(=O)c1c(O)c(OC)cc(O)c1C3=O`, the growth is 10.8%.

Take `O=C(OCc1ccc2c(Br)cc(Br)c(O)c2n1)c1cc2ccccc2[nH]1`: the growth is 22.7%.

For `CN1CCN(Cc2ccc(NC(=O)c3cncc(C#Cc4cnc5cccnn45)c3)cc2C(F)(F)F)CC1`, the growth is 5.83% (active).

With `CCOC(=O)c1ccccc1SC(C[N+](=O)[O-])c1ccccc1` (centres undefined), the growth was 81.8%.

Turning to `CC(C)CC(NC(=O)OCC1c2ccccc2-c2ccccc21)C(=O)O` (centres undefined), the growth was 97.6%.

With `CN1CCN(Cc2ccc(NC(=O)c3cncc(C#Cc4ccc(N)nc4)c3)cc2C(F)(F)F)CC1`, the growth is 14.9%.
